Assay results published in paper PMC5700166.
Substitutions are numbered along the chain they refer to.

Legend:
Assay in all cases: protein-binding microarray (PBM); PBM: ~300 nM protein, 6 mM HEPES pH 7.8, 80 mM KCl, 0.5 mM EDTA, 0.5 mM EGTA, 6% glycerol, 35 ng/ul poly-dIdC, 1% milk, 1 h, room temperature; Ap Aiptasia and Nv Nematostella (sea anemones) / Co Capsaspora / Aq Amphimedon (sponge) / Dm Drosophila / Hu human; RHD is the Rel homology domain; high values mean tight binding
Conditions in all cases: dsDNA, one strand shown
[1] = target: T1, GST-Ap-NF-kB RHD (Exaiptasia pallida (Aiptasia), UniProt A0A913YAJ5 2-422)
T1 sequence: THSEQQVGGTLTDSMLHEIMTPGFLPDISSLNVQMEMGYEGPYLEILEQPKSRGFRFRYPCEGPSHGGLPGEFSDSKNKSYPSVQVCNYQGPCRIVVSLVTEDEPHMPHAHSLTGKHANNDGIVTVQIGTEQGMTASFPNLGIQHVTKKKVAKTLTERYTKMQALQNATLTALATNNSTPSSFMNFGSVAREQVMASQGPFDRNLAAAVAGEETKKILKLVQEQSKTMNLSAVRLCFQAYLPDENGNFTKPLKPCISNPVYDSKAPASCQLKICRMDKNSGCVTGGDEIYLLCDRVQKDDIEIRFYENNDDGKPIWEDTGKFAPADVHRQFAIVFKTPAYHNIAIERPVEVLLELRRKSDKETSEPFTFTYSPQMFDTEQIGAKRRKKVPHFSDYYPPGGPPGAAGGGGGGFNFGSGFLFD

[2] = target: T2, GST-Nv-NF-kB (Cys allele) (Nematostella vectensis, UniProt E5G601 2-411)
T2 sequence: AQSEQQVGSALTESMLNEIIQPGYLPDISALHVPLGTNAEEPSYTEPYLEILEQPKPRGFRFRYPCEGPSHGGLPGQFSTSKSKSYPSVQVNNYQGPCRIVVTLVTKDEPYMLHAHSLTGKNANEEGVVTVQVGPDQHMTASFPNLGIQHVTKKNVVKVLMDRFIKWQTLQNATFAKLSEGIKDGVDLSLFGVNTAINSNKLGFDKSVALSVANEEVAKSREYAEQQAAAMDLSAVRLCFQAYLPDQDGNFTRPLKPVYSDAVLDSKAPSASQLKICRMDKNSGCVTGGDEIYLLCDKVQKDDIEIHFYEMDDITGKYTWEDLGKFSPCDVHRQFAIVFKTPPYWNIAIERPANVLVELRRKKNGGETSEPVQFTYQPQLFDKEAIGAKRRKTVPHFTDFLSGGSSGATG

[3] = target: T3, GST-Nv-NF-kB (Ser allele) (Nematostella vectensis, UniProt A7UNT2 2-411)
T3 sequence: T2 sequence with Q21R, C66S, S207N, E215Q, V217A, E225K, A268E, D399E

[4] = target: T4, GST-Co-NF-kB (Capsaspora owczarzaki, UniProt F1ARL5 200-546)
T4 sequence: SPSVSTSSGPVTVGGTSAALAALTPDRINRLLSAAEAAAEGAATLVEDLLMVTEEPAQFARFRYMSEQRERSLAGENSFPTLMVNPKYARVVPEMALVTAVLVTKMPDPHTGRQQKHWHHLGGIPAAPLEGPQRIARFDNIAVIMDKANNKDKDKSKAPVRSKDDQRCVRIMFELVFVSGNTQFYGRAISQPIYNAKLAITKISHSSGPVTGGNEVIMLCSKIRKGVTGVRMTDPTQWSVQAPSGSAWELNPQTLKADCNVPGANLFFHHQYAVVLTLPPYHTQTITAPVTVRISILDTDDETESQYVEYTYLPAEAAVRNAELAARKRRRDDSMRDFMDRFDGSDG

[5] = target: T5, GST-Dm-Relish (Drosophila melanogaster, UniProt Q94527 99-473)
T5 sequence: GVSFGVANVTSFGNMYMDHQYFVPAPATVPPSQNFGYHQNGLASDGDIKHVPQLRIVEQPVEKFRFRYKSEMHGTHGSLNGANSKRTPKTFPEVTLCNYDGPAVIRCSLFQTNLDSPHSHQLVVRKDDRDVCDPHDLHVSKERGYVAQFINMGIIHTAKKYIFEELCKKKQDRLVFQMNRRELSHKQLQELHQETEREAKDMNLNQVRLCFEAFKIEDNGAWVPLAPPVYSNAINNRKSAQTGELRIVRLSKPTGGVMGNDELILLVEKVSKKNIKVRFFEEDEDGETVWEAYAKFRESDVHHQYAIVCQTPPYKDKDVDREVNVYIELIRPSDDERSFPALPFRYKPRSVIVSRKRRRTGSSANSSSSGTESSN

[6] = target: T6, GST-Aq-NF-kB (Amphimedon queenslandica, UniProt A9Y5G7 2-389)
T6 sequence: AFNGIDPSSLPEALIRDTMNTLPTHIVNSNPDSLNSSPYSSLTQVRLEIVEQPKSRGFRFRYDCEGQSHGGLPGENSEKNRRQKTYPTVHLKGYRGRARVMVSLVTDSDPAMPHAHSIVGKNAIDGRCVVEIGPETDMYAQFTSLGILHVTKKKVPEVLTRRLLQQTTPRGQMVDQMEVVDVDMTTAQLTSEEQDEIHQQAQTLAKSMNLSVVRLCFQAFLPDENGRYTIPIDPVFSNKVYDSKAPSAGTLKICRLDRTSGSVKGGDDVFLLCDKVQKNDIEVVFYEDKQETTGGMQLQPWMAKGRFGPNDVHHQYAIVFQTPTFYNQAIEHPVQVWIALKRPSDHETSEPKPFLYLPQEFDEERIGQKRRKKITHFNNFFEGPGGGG

[7] = target: GST-Hu-p50 (Homo sapiens, UniProt P19838 7-356)
Sequence of GST-Hu-p50 (P19838 7-356): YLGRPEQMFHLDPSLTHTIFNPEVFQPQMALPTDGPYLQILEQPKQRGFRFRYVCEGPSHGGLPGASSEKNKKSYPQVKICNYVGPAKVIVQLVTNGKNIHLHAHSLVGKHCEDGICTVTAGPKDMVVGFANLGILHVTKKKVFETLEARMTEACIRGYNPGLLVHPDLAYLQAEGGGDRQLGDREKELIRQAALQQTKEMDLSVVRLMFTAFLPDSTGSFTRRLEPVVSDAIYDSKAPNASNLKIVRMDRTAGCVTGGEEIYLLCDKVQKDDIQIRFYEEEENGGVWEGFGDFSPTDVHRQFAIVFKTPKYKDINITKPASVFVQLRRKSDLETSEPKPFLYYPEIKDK

Sequence | binding signal [1] [z-score] | binding signal [2] [z-score] | binding signal [3] [z-score] | binding signal [4] [z-score] | binding signal [5] [z-score] | binding signal [6] [z-score] | binding signal [7] [z-score]
CCGATTAACATCAGCACTCCCCCTGATGTTAATCGGGTCTTGATTCGCTTGACGCTGCTG | 5.42 | 4.35 | 4.91 | 3.89 | 2.23 | 3.99 | 5.21
CCGATTAACATCACAACTCCCCCTGATGTTAATCGGGTCTTGATTCGCTTGACGCTGCTG | 5.84 | 4.69 | 5.89 | 6.16 | 3.67 | 5.15 | 5.55
CCGATTAACATCAAATTCCCGGGTGATGTTAATCGGGTCTTGATTCGCTTGACGCTGCTG | 3.33 | 3.9 | 3.88 | 4.43 | 3.94 | 3.13 | 3.85
CCGATTAACATCAGGGTAAACCCTGATGTTAATCGGGTCTTGATTCGCTTGACGCTGCTG | 3.1 | 4.05 | 2.62 | 2.45 | 5.92 | 6.52 | 2.7
CCGATTAACATCAAAAAATCCCATGATGTTAATCGGGTCTTGATTCGCTTGACGCTGCTG | 4.84 | 5.22 | 4.17 | 2.05 | 8.41 | 5.43 | 4.75
CCGATTAACATCAGGATTACCCCTGATGTTAATCGGGTCTTGATTCGCTTGACGCTGCTG | 4.61 | 4.15 | 3.63 | 3.97 | 4.19 | 5.53 | 3.75
CCGATTAACATCACGGGTTCCCCTGATGTTAATCGGGTCTTGATTCGCTTGACGCTGCTG | 7.55 | 5.61 | 6.62 | 5.5 | 7.65 | 4.79 | 4.64
CCGATTAACATCAGAGTATTCCCTGATGTTAATCGGGTCTTGATTCGCTTGACGCTGCTG | 3.08 | 2.98 | 3.2 | 2.71 | 2.22 | 3.06 | 1.6
CCGATTAACATCAGGGTGGGAAATGATGTTAATCGGGTCTTGATTCGCTTGACGCTGCTG | 2.06 | 3.1 | 2.77 | 3.37 | 1.62 | 2.27 | 2.15
CCGATTAACATCACATGGGAATCTGATGTTAATCGGGTCTTGATTCGCTTGACGCTGCTG | 1 | 2.19 | 2.46 | 1.08 | 1.82 | 1.14 | 1.59
CCGATTAACATCAGGGAAAGACCTGATGTTAATCGGGTCTTGATTCGCTTGACGCTGCTG | 3.24 | 5.27 | 4.32 | 1.41 | 5.61 | 7.5 | 3.67
CCGATTAACATCACGGGGAATTCTGATGTTAATCGGGTCTTGATTCGCTTGACGCTGCTG | 9.62 | 10.1 | 10.3 | 8.83 | 8.15 | 7.98 | 6.54
CCGATTAACATCAAGGGGGAAAATGATGTTAATCGGGTCTTGATTCGCTTGACGCTGCTG | 6.85 | 6.58 | 10.6 | 9.03 | 4.2 | 6.14 | 7.34
CCGATTAACATCAGGAATATCCCTGATGTTAATCGGGTCTTGATTCGCTTGACGCTGCTG | 2.84 | 3.66 | 2.12 | 1.54 | 2.78 | 6.03 | 3.26
CCGATTAACATCAAAGAAACCCCTGATGTTAATCGGGTCTTGATTCGCTTGACGCTGCTG | 6 | 5.33 | 5.11 | 1.95 | 6.23 | 5.01 | 5.25
CCGATTAACATCAAGGGGGAAATTGATGTTAATCGGGTCTTGATTCGCTTGACGCTGCTG | 7.69 | 8.6 | 10.5 | 8.86 | 5.87 | 7.06 | 7.51
CCGATTAACATCAGGGAATTTCATGATGTTAATCGGGTCTTGATTCGCTTGACGCTGCTG | 5 | 7.17 | 7.08 | 3.61 | 4.49 | 5.84 | 5.25
CCGATTAACATCAGGGGAATGTATGATGTTAATCGGGTCTTGATTCGCTTGACGCTGCTG | 6.02 | 7.74 | 8.56 | 6.26 | 2.96 | 5.58 | 5.69
CCGATTAACATCAAACGCCCCCCTGATGTTAATCGGGTCTTGATTCGCTTGACGCTGCTG | 4.79 | 4.46 | 3.85 | 3.84 | 4.9 | 5.57 | 5.03
CCGATTAACATCAGGGAAAATACTGATGTTAATCGGGTCTTGATTCGCTTGACGCTGCTG | 3.76 | 6.09 | 6.82 | 4.49 | 4.93 | 5.71 | 4.76
CCGATTAACATCAAAGTATCCCCTGATGTTAATCGGGTCTTGATTCGCTTGACGCTGCTG | 6.1 | 5.64 | 7.21 | 5.48 | 3.47 | 4.4 | 4.64
CCGATTAACATCAGGGATATACCTGATGTTAATCGGGTCTTGATTCGCTTGACGCTGCTG | 3.17 | 3.3 | 1.91 | 1.14 | 6.4 | 5.31 | 1.99
CCGATTAACATCAGGAAACTCCCTGATGTTAATCGGGTCTTGATTCGCTTGACGCTGCTG | 5.65 | 7.91 | 4.86 | 1.88 | 5.39 | 9.07 | 5.86
CCGATTAACATCAGAATTTTCCCTGATGTTAATCGGGTCTTGATTCGCTTGACGCTGCTG | 4.45 | 7.42 | 7.41 | 5.08 | 2.3 | 6.44 | 5.01
CCGATTAACATCAGGGGGATTCATGATGTTAATCGGGTCTTGATTCGCTTGACGCTGCTG | 8.54 | 7.43 | 8.48 | 5.63 | 7.41 | 6.1 | 7.07
